Source: PubChem
Luc counter = blocks Kinase-Glo luciferase, a counter-screen artifact | Q27757 | Kinase-Glo luciferase, ATP luminescence, 8 min | Potency, µM (doses to about 38.3 µM), for inactives: at the top dose activity change, negative = inhibition, hits mostly inhibitors | 200,000 tested, 0.28% active | AID 1379; also: % is scaled to controls: 0 for no effect and ±100 for the full control effect; nearly all actives have a fitted effect of over 60% in size
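Recombinant Kinase-Glo luciferase, 10 uM ATP (linear range), luciferin; imidazole pH 7.2 / KCl / MgCl2 / Tween / BSA buffer; 8 min RT; luminescence.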
SMN2 splice enh = increases expression of the SMN2 splice variant | 210,000 tested, 2.8% active | HEK293 SMN2-luciferase splicing reporter, luminescence, 30-36 h | AID 1458 | Potency, µM (highest dose often 46.1 µM), without a hit: at the top dose activity change, positive = activation, usual class: activators; also: % of control where 0% means no effect; nearly all actives have a fitted effect of over 55% in size
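HEK293 cells carry an SMN2 minigene-luciferase reporter in which exon 7 inclusion puts luciferase in frame. Cells were seeded at 2000 cells/well, attached for 10-12 hours, then exposed to compounds for 30-36 hours at 37C before ONE-Glo luminescence.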
NPC1 promoter act = NPC1 promoter activation | 320,000 tested, 2.4% active | Huh7 NPC1 promoter luciferase reporter, 24 h | Potency, µM (series often up to 9.22 µM), for the others: at the highest dose activation, actives largely listed as activators; also: % of control where 0% means no effect; nearly all actives have a fitted effect of over 60% in size
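In 1536-well qHTS, Huh7 cells harboring an NPC1 promoter–luciferase construct received compound for 24 h; activation was quantified by luminescence following luciferase reagent addition.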
FLuc modulator = firefly luciferase modulation, counter-screen for miR-21 project; P08659; purified FLuc, Km substrates, luminescence inhibition; Potency, µM (doses to about 57.5 µM), for inactives: at the highest dose activity change, negative = inhibition, hits mostly inhibitors; 360,000 tested, 6.9% active; AID 588342;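 also: plate controls were vehicle for no effect and reference inhibitor for full effect; nearly all actives have a fitted effect of over 55% in size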
Target sequence (P08659 whole entry, looked up): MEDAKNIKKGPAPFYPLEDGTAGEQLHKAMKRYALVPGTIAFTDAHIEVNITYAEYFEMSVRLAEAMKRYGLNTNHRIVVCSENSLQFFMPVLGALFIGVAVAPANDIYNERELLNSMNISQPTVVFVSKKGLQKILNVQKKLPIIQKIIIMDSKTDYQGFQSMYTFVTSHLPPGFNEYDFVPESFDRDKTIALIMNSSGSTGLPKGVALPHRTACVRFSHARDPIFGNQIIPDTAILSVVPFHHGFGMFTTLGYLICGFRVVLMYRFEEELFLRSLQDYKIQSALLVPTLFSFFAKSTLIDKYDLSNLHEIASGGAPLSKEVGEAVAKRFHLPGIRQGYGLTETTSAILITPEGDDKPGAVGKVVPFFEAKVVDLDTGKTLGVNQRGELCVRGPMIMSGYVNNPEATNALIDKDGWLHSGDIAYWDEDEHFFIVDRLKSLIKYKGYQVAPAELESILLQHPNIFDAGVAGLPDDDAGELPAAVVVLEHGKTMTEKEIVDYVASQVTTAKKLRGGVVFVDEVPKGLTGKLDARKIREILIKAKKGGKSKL
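Purified P. pyralis luciferase (10nM final) with 10uM D-luciferin and 10uM ATP (Km levels) in 50mM Tris acetate pH 7.5, 10mM Mg acetate, 0.01% Tween-20, 0.05% BSA; qHTS 6-point titration, ~60 µM downward; luminescence read.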
Rab9 promoter act = activators of Rab9 promoter; Huh7 Rab9 promoter-luciferase reporter, luminescence, 24 h; Potency, µM (titrated, usually from 9.22 µM), for inactives: at the top dose activation, negative = inhibition, most hits filed as activators; 320,000 tested, 2.8% active; AID 485297; also: % of control where 0% means no effect; nearly all actives have a fitted effect of over 60% in size
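Rab9 promoter-driven luciferase in stably transfected Huh7 cells; 1500 cells/well rested 2 h, exposed to compound in DMSO for 24 h at 37 °C, 5% CO2. Luminescence read 10 min after adding luciferase reagent at ambient temperature.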
* marks the source's active call; other numbers are inactive results; [ ] = remark or other dose. An excerpt weighted towards active compounds, which were near 7.3% of everything screened. Calls follow the shape of the dose curve; as a rule, active = well fitted curve in the direction sought with a large enough effect; inconclusive = small, poorly fitted or top-dose-only effect, or another doubt; inactive = no such curve, though single readings can be large; an effect the other way counts as inactive or inconclusive. Potency is read from the fitted curve at half-maximal effect.

Results for COc1ccccc1Nc1ncnc2c1nc1n2CCCC1 ?
FLuc modulator: -2.2%

Results for COc1ccc(Cc2nc(-c3cccs3)no2)cc1OC ?
Luc counter: 0.0%; SMN2 splice enh: -23.9%; NPC1 promoter act: 1.3%; FLuc modulator: inconclusive; Rab9 promoter act: -6.2%

What do the screens show for `CCc1ccccc1N(C)C(=O)c1cc2c(Cl)nc3ccc(C)cc3c2s1`?
SMN2 splice enh: 3.9%; FLuc modulator: 3.4%

Results for Cc1ccc(C(=O)C=CNNC(=O)c2ccccc2)cc1 ?
NPC1 promoter act: 11.9%; FLuc modulator: 23.9µM*; Rab9 promoter act: 9.1%

What do the screens show for `Cc1ccc(-c2noc(-c3nnn(CC(=O)Nc4cc(Cl)ccc4C)c3N)n2)cc1`?
FLuc modulator: -1.6%

What do the screens show for `COc1ccc(C(=O)Nc2ccc3c(c2)CCCN3C(=O)c2cccs2)c(OC)c1`?
NPC1 promoter act: -2.5%; FLuc modulator: inconclusive; Rab9 promoter act: -1.6%

How did Cc1ccc(-n2nnc(-c3nc(-c4cccs4)no3)c2N)c(C)c1 do in these assays?
FLuc modulator: -0.4%

What do the screens show for `COc1ccc(NC(=O)CSc2ccccc2)c(OC)c1`?
Luc counter: -3.9%; SMN2 splice enh: 22.4µM*; NPC1 promoter act: inconclusive; FLuc modulator: 26.9µM*; Rab9 promoter act: 3.98µM*

What do the screens show for `CCS(=O)(=O)c1ccccc1C(=O)N(Cc1cccnc1)c1nc2cc(C)c(C)cc2s1`?
FLuc modulator: 21.3µM*

How did CC(C)c1ccc(NC(=O)CSc2nc(=O)n(Cc3cccnc3)c3c2CCC3)cc1 do in these assays?
FLuc modulator: -13.1%

What do the screens show for `Cc1ccc(N2C(=O)C3C(C2=O)N2CCCN2C3c2ccccc2)cc1C` (stereo unspecified)?
Luc counter: 0.7%; SMN2 splice enh: -8.3%; NPC1 promoter act: -1.9%; FLuc modulator: -3.3%; Rab9 promoter act: -1.0%

What do the screens show for `O=C(Nc1cccc([N+](=O)[O-])c1)ONC1=NCCCCC1`?
NPC1 promoter act: 0.1%; FLuc modulator: 15.1µM*; Rab9 promoter act: -3.4%

Results for CCc1ccc(C2=NNC(=Nc3cccc(S(=O)(=O)N(C)C)c3)SC2)cc1 ?
Luc counter: -0.7%; SMN2 splice enh: -79.9%; NPC1 promoter act: 22.5%; FLuc modulator: 10.7µM*; Rab9 promoter act: 10.0%

Results for CCCn1c(C)cc(C(=O)COC(=O)c2cc(S(=O)(=O)NCC(C)C)c(Cl)cc2Cl)c1C ?
Luc counter: -3.4%; SMN2 splice enh: inconclusive; NPC1 promoter act: 1.3%; FLuc modulator: 9.53µM*; Rab9 promoter act: -5.7%

Results for Cc1ccc(C)c(N)c1 ?
SMN2 splice enh: -2.1%; NPC1 promoter act: 0.4%; FLuc modulator: -10.8%; Rab9 promoter act: -4.6%

How did Cc1ccccc1-c1nc2c(c(SCc3cccc(Cl)c3)n1)Cc1c(CO)cnc(C)c1O2 do in these assays?
FLuc modulator: -0.9%

What do the screens show for `O=C(O)[C@@H]1CS[C@@]2(CCCN(Cc3ccccc3)C2)N1`?
Luc counter: -2.1%[7.66 µM]; SMN2 splice enh: 2.4%[9.22 µM]

Results for CCn1c(C)nc2cc(C(=O)NNC(=S)Nc3ccc(Cl)cc3)ccc21 ?
NPC1 promoter act: 7.8%; FLuc modulator: inconclusive; Rab9 promoter act: 14.6%

What do the screens show for `Clc1ccc2c(N3CCC(CCC4CCN(c5ncnc6cc(Cl)ccc56)CC4)CC3)ncnc2c1`?
Luc counter: -5.9%[7.66 µM]; SMN2 splice enh: -15.9%[9.22 µM]

What do the screens show for `Cc1c(-c2ccccc2)c(=O)oc2c(CN3CCN(C)CC3)c(O)ccc12`?
FLuc modulator: -6.5%

How did O=c1c2c3c(sc2nc2n1CCCC2)CCCCC3 do in these assays?
Luc counter: -6.2%; SMN2 splice enh: 3.3%; NPC1 promoter act: 15.9%; FLuc modulator: 23.9µM*; Rab9 promoter act: 10.9%

What do the screens show for `O=C(Nc1ncc(Cl)cn1)c1cccs1`?
Luc counter: -22.3%; SMN2 splice enh: 23.4%; NPC1 promoter act: 26.7%; FLuc modulator: inconclusive; Rab9 promoter act: 43.2%

What do the screens show for `CCC(C)NC(=O)CNC(=O)c1nn(-c2ccc(OC)cc2)c(=O)c2ccccc12` (stereo unspecified)?
NPC1 promoter act: -3.3%; FLuc modulator: -10.6%; Rab9 promoter act: -0.6%

How did O=C(CSc1nnc(CNC(=O)c2c(F)cccc2Cl)o1)Nc1cccc(F)c1 do in these assays?
SMN2 splice enh: -2.2%; FLuc modulator: -16.9%

Results for CCOC(=O)C1(Cc2ccccc2)CCCN(C(=O)c2cnn(CC)c2)C1 (stereo unspecified) ?
NPC1 promoter act: inconclusive; FLuc modulator: 15.1µM*; Rab9 promoter act: 3.98µM*

Results for O=C(COC(=O)COc1ccccc1)NC12CC3CC(CC(C3)C1)C2 ?
NPC1 promoter act: -0.9%; FLuc modulator: -9.2%; Rab9 promoter act: -1.2%

How did Cn1cccc1/C=C1\SC(=Nc2cccc(O)c2)NC1=O do in these assays?
NPC1 promoter act: 11.6%; FLuc modulator: 12µM*; Rab9 promoter act: inconclusive

What do the screens show for `CSc1nnc(N2C(=O)C(O)=C(C(=O)c3ccc(C)o3)C2c2ccc(C)cc2)s1` (stereo unspecified)?
NPC1 promoter act: 0.631µM*; FLuc modulator: inconclusive; Rab9 promoter act: 0.794µM*

How did N#CC(C#N)=Cc1ccc(NC(=O)c2ccc(Br)cc2)cc1 do in these assays?
NPC1 promoter act: 17.2%; FLuc modulator: inconclusive; Rab9 promoter act: -13.7%

How did CN(C)c1ccc(C=C2C(=O)OC(C)(C)OC2=O)cc1 do in these assays?
Luc counter: -6.2%; SMN2 splice enh: -28.5%; NPC1 promoter act: -6.1%; FLuc modulator: 19µM*; Rab9 promoter act: -1.3%

Results for Cc1cc(C(=O)N/N=C/c2cc(Cl)cc([N+](=O)[O-])c2O)n[nH]1 ?
NPC1 promoter act: -2.6%; FLuc modulator: 26.9µM*; Rab9 promoter act: -2.8%

Results for O=C1N(c2ccccc2)CCN1c1ccccc1 ?
NPC1 promoter act: 0.501µM*; FLuc modulator: 1.51µM*; Rab9 promoter act: 1.12µM*

Results for COc1ccc2nc(-c3ccc(N)cc3)[nH]c2c1 ?
Luc counter: 10µM*; SMN2 splice enh: inconclusive; NPC1 promoter act: inconclusive; FLuc modulator: 3.79µM*; Rab9 promoter act: 24.4%

How did CN(C(=O)c1cccc(Nc2ccc(-c3ccc4c(c3)OCCO4)nn2)c1)C1CCCCC1 do in these assays?
Luc counter: inconclusive; SMN2 splice enh: -59.4%; NPC1 promoter act: inconclusive; FLuc modulator: 0.953µM*; Rab9 promoter act: inconclusive
